Test [1] deals with Myc proto-oncogene protein (Homo sapiens) (UniProt P01106). The test is described as follows: ATG_Myc_CIS: Attagene CIS-FACTORIAL HepG2 Assay for human Myelocytomatosis (Myc) Proto-Oncogene Transcription Factor (AID 2282990). The conditions noted are these: HepG2, Attagene cis-reporter transcription factor activity; actives raise or lower the signal. Summed up:
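Cells of the HepG2 human liver line bear multiple cis-driven reporter transcription units. Reporter mRNA after 24 h exposure is reverse-transcribed, amplified, labelled and resolved by capillary electrophoresis, with gain- or loss-of-signal fitting relative to DMSO.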

Test [2] is described as follows: ATG_NRF2_ARE_CIS: Attagene CIS-FACTORIAL HepG2 Assay for human Nuclear Factor Erythroid 2 Related Factor 2 (NFR2) response to Antioxidant Response Elements (ARE) (AID 2282992).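 On AC50: reporter mRNA level measured by RT-PCR and capillary electrophoresis fluorescence.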 Conditions: HepG2 Attagene ARE/NRF2 reporter, transcription factor activity; actives raise or lower the signal. Summed up: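 Endogenous transcription factor activity in human liver HepG2 cells is tracked via a cis-element-driven reporter within a multiplexed set. mRNA induction is read by RT-PCR and capillary electrophoresis after 24 h, with DMSO as baseline.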

Test [3] is described as follows: ATG_Oct_MLP_CIS: Attagene CIS-FACTORIAL HepG2 Assay for human Octamer-Binding Transcription Factor (Oct) (AID 2282993). The conditions noted are these: HepG2 Attagene cis-factorial Oct reporter, mRNA; actives raise or lower the signal. Summed up:
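HepG2 cells transiently transfected with cis-element-driven reporter transcription units (endogenous TF activity); 24 h compound exposure. Reporter mRNA quantified by RT-PCR, 6-FAM labelling, HpaI digestion and capillary electrophoresis; bidirectional fit versus DMSO baseline.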

Test [4] addresses Cellular tumor antigen p53 (Homo sapiens) (UniProt P04637). In words: ATG_p53_CIS: Attagene CIS-FACTORIAL HepG2 Assay for human p53 Transcription Factor (AID 2282994). Conditions: HepG2 p53 cis-element reporter, Attagene mRNA; actives raise or lower the signal. Summed up:
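Steps: transfect HepG2 with multiplexed cis reporter constructs; dose chemicals 24 h; extract RNA, reverse-transcribe, PCR-amplify reporter sequences; FAM-label, HpaI-digest, resolve fragments by CE. Activity fitted both directions relative to DMSO.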

A short description of test [5]: BSK_3C_TissueFactor: BioMAP Diversity Plus: 3C Assay for Tissue Factor Biomarker Activity (AID 2282997). The conditions noted are these: BioMAP 3C HUVEC, tissue factor biomarker readout; actives raise or lower the signal. Summed up: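 Tissue Factor measured by ELISA, 24 h after treatment of primary HUVEC in the BioMAP 3C setting.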
Test [6] in a line: BSK_3C_uPAR: BioMAP Diversity Plus: 3C Assay for Urokinase-type plasminogen activator receptor (uPAR) Biomarker Activity (AID 2282998). The conditions noted are these: BioMAP 3C HUVEC, uPAR biomarker ELISA; actives raise or lower the signal. Summed up:
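Primary human umbilical vein endothelial cells, 3C system; surface uPAR measured by ELISA 24 h after dosing. Cytotoxicity via SRB total protein in parallel cultures; bidirectional fit against DMSO.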
Background: An ELISA detects its analyte on a solid surface through an enzyme-linked reagent.

Test [7] in a line: BSK_3C_VCAM1: BioMAP Diversity Plus: 3C Assay for Vascular cell adhesion molecule 1 (VCAM1) Biomarker Activity (AID 2282999). The conditions noted are these: BioMAP 3C HUVEC, VCAM1 ELISA, cytokine-stimulated; actives raise or lower the signal. Summed up: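 Activity fitted in both directions relative to DMSO, with ELISA measurement of the surface marker on primary HUVEC (3C) at 24 h post-treatment; parallel SRB staining (0.1% SRB, TCA-fixed, 560 nm) flagged overt cytotoxicity.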

The nature of test [8]: BSK_4H_Eotaxin3: BioMAP Diversity Plus: 4H Assay for Eotaxin 3 Biomarker Activity (AID 2283000).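 On outcome: CCL26 protein level quantified by ELISA in parallel with SRB cytotoxicity check.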 The conditions noted are these: primary human endothelial cells (HUVEC); actives raise or lower the signal. Summed up:
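Eotaxin-3 (CCL26) levels were measured by ELISA in HUVEC primary cultures 24 h post-dosing. Gain or loss of signal was fitted in both directions, with DMSO serving as baseline and negative control.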

The target in test [9] is human Peroxisome Proliferator-activated Receptor alpha (PPARa), PPARA (gene 5465) (UniProt Q07869). In words: ATG_PPARa_TRANS: Attagene TRANS-FACTORIAL HepG2 Assay for human Peroxisome Proliferator-activated Receptor alpha (PPARa) (AID 2283001; active means hit-call score of the fitted dose curve at least 0.9, where 1 is the maximum). Summed up: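 Reporter transcripts quantified by RT-PCR plus capillary electrophoresis after 24 h treatment, fitted upward relative to DMSO. Cells: human HepG2 transiently carrying multiple GAL4-UAS reporter units driven by NR-Gal4 chimeras.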
Chain of human Peroxisome Proliferator-activated Receptor alpha (PPARa), PPARA (gene 5465) (Q07869 whole entry, looked up, the tested form may be a part): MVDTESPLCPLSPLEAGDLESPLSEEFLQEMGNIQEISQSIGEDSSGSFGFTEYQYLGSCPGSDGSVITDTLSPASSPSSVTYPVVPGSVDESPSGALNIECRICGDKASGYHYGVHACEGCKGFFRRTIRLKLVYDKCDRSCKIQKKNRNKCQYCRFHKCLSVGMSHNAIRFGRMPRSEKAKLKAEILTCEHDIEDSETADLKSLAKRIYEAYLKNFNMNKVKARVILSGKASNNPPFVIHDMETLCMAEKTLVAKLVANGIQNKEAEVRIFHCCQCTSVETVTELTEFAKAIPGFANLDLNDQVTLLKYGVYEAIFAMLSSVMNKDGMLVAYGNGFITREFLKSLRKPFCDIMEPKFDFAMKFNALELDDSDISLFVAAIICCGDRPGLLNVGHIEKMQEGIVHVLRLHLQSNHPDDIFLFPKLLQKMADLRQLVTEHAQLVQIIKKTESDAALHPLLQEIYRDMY

Test [10] has as its target human Peroxisome Proliferator-activated Receptor delta (PPARd), PPARD (gene 5467) (UniProt Q03181). The test is described as follows: ATG_PPARd_TRANS: Attagene TRANS-FACTORIAL HepG2 Assay for human Peroxisome Proliferator-activated Receptor delta (PPARd) (AID 2283002; active means hit-call score of the fitted dose curve at least 0.9, where 1 is the maximum). Summed up:
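Cell-based TRANS reporter: HepG2, transient MRTU transfection, 24 h exposure. Readout = reporter mRNA (RT-PCR/CE, 6-FAM). Gain-of-signal fit vs DMSO control.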

Read-out in test [11]: Intercellular Adhesion Molecule 1 (ICAM1), ICAM1 (gene 3383)
In words: BSK_3C_ICAM1: BioMAP Diversity Plus: 3C Assay for Intercellular Adhesion Molecule 1 (ICAM1) Biomarker Activity (AID 2283003). The conditions noted are these: primary human endothelial cells (HUVEC); actives raise or lower the signal. Summed up:
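ELISA readout of ICAM1 in human umbilical vein endothelial cells in the 3C system, taken 24 h post-dose. Gain or loss of signal versus DMSO was fitted in both directions, with SRB total-protein staining run in parallel.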

Test [12] in a line: BSK_3C_Proliferation: Cell Proliferation Assessment in the BioMAP Diversity Plus: 3C Assay (AID 2283006).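 On AC50: potency may reflect either rise or fall in cell number versus DMSO.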 Conditions: primary human endothelial cells (HUVEC). Summed up: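 Proliferation as total protein: sulforhodamine B (0.1%) stain of TCA-fixed subconfluent human umbilical vein endothelial cells, absorbance 560 nm, 48 h after dosing. Activity fitted in both directions against DMSO baseline.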

Test [13] addresses Nuclear receptor subfamily 1 group I member 2 (Homo sapiens) (UniProt O75469). The test is described as follows: ATG_PXR_TRANS: Attagene TRANS-FACTORIAL HepG2 Assay for human Pregnane X Receptor (PXR) (AID 2283008; active means hit-call score of the fitted dose curve at least 0.9, where 1 is the maximum). Summed up: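 HepG2 transfected (FuGene 6) with GAL4-UAS reporter units + PXR-Gal4 chimera; dosed 24 h. Total RNA → oligo(dT) RT → PCR → 6-FAM primer extension → HpaI cut → CE. Gain-of-signal vs DMSO.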

In test [14] the target is human RAR-related Orphan Receptor beta (RORb), RORB (gene 6096) (UniProt Q92753). The test is described as follows: ATG_RORb_TRANS: Attagene TRANS-FACTORIAL HepG2 Assay for human RAR-related Orphan Receptor beta (RORb) (AID 2283010; active means hit-call score of the fitted dose curve at least 0.9, where 1 is the maximum). Summed up:
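Read-out is reporter mRNA induction, quantified by RT-PCR with fluorescent capillary electrophoresis, 24 h post-dose in transiently transfected HepG2 expressing exogenous NR-Gal4 chimera. Activity fitted upward versus DMSO.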

The target in test [15] is Retinoic acid receptor RXR-alpha (Homo sapiens) (UniProt P19793). In words: ATG_RXRa_TRANS: Attagene TRANS-FACTORIAL HepG2 Assay for human Retinoid X Receptor alpha (RXRa) (AID 2283012; active means hit-call score of the fitted dose curve at least 0.9, where 1 is the maximum). Summed up: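 TRANS format reporting activity of exogenous RXRa-Gal4 chimera in transiently transfected HepG2, 24 h exposure. Reporter transcripts quantified by RT-PCR with capillary electrophoresis, with gain of signal scored relative to DMSO.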
Chain of Retinoic acid receptor RXR-alpha (Homo sapiens) (P19793 whole entry, looked up, the tested form may be a part): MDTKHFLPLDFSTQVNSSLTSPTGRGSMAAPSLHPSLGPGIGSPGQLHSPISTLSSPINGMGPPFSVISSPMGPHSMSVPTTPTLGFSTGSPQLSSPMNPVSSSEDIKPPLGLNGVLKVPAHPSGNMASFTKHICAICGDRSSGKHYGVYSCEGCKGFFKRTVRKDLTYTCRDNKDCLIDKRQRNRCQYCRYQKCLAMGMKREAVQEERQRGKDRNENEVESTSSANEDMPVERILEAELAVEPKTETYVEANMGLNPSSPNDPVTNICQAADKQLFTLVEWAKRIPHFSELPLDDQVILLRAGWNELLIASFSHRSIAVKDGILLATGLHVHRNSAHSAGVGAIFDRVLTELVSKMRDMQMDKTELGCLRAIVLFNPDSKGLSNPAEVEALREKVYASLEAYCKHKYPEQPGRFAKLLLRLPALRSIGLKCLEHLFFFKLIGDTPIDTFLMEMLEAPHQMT

Test [16] is described as follows: ATG_NF_kB_CIS: Attagene CIS-FACTORIAL HepG2 Assay for human Nuclear Factor Kappa B (NF-kB) (AID 2282991). The conditions noted are these: HepG2 Attagene cis-factorial NF-kB reporter mRNA; actives raise or lower the signal. Summed up:
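Readout is reporter transcript level, gain or loss versus DMSO, measured 24 h post-dose via RT-PCR, fluorescent labelling and capillary electrophoresis. Human HepG2 liver cells carried transiently transfected CIS reporter constructs reflecting endogenous factors.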

For test [17], the target named is Peroxisome proliferator-activated receptor gamma (Homo sapiens) (UniProt P37231). In words: ATG_PPARg_TRANS: Attagene TRANS-FACTORIAL HepG2 Assay for human Peroxisome Proliferator-activated Receptor-gamma (PPARg) (AID 2283007; active means hit-call score of the fitted dose curve at least 0.9, where 1 is the maximum). Summed up:
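After 24 h of chemical exposure, transfected HepG2 cells carrying PPARγ-Gal4 chimera reporter constructs are lysed for RNA. Reporter transcripts are measured by RT-PCR and capillary electrophoresis with fluorescent labelling, and gain of signal is fitted versus DMSO.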

In test [18] the target is human RAR-related Orphan Receptor gamma (RORg), RORC (gene 6097) (UniProt P51449). In words: ATG_RORg_TRANS: Attagene TRANS-FACTORIAL HepG2 Assay for human RAR-related Orphan Receptor gamma (RORg) (AID 2283011; active means hit-call score of the fitted dose curve at least 0.9, where 1 is the maximum). Summed up:
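HepG2 cells transiently transfected with GAL4-UAS reporter units and chimeric RORg-Gal4 construct; after 24 h chemical exposure, reporter mRNA measured by RT-PCR with fluorescent capillary electrophoresis, gain of signal fitted against DMSO.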

In test [19] the target is human Retinoic Acid Receptor gamma (RARg), RARG (gene 5916) (UniProt P13631). The test is described as follows: ATG_RARg_TRANS: Attagene TRANS-FACTORIAL HepG2 Assay for human Retinoic Acid Receptor gamma (RARg) (AID 2283009; active means hit-call score of the fitted dose curve at least 0.9, where 1 is the maximum). Summed up:
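Transactivation of exogenous RARg-Gal4 fusion measured as reporter transcript induction after 24 h in transfected HepG2 cells. RNA reverse-transcribed, amplified, fluorescently labeled and resolved by capillary electrophoresis; increase relative to DMSO.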

Test [20] has as its target Retinoic acid receptor alpha (Homo sapiens) (UniProt P10276). In words: ATG_RARa_TRANS: Attagene TRANS-FACTORIAL HepG2 Assay for human Retinoic Acid Receptor alpha (RARa) (AID 2283005; active means hit-call score of the fitted dose curve at least 0.9, where 1 is the maximum). Summed up: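 Reporter transcripts, measured by RT-PCR with fluorescent labeling and capillary electrophoresis after 24 h dosing, reflect activity of an exogenous human RARa–GAL4 fusion in transiently transfected HepG2. Fitted for increase relative to DMSO.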

The structures appear in SMILES notation. Results filed as inconclusive are left out. Activity calls are given as the source filed them. How the source made its calls, unless noted: active means hit-call score of the fitted dose curve at least 0.9, where 1 is the maximum; inactive means score below 0.9.

For orientation: AC50 means the concentration at which the activity in the assay is half-maximal.

Chain of human RAR-related Orphan Receptor beta (RORb), RORB (gene 6096) (Q92753 whole entry, looked up, the tested form may be a part): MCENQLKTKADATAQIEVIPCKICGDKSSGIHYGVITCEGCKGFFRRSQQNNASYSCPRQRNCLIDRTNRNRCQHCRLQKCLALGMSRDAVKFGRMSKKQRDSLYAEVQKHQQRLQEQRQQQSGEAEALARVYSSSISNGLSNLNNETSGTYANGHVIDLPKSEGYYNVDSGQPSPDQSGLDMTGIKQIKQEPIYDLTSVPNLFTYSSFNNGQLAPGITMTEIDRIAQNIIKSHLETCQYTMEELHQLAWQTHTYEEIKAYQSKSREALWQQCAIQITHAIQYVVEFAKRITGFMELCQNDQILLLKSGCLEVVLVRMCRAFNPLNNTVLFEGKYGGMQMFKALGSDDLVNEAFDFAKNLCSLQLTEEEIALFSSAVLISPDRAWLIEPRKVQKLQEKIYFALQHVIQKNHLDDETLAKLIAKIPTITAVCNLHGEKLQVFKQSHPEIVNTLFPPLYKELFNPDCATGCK
Chain of human Peroxisome Proliferator-activated Receptor delta (PPARd), PPARD (gene 5467) (Q03181 whole entry, looked up): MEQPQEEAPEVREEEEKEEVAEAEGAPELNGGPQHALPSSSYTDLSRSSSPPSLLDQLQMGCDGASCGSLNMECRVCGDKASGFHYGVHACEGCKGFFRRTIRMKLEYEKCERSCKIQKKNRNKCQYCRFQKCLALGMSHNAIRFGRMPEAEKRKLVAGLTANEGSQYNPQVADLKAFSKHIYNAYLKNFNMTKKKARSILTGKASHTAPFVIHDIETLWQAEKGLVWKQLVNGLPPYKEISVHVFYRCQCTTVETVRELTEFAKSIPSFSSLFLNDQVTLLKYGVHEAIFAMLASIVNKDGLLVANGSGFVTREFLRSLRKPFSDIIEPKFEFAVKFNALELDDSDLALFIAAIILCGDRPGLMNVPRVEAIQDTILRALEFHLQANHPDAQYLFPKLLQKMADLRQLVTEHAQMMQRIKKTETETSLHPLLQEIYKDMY
Chain of Nuclear receptor subfamily 1 group I member 2 (Homo sapiens) (O75469 whole entry, looked up, the tested form may be a part): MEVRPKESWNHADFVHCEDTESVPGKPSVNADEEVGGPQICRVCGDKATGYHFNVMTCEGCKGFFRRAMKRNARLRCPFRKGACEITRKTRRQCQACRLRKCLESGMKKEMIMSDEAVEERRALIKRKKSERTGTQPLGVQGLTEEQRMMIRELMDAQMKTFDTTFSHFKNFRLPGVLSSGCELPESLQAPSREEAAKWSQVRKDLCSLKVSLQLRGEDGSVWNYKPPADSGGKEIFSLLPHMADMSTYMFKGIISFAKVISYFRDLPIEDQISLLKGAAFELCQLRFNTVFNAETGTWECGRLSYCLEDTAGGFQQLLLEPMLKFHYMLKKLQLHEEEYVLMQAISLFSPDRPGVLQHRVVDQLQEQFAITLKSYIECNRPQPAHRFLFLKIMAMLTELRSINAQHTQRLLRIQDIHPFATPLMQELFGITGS
Chain of Cellular tumor antigen p53 (Homo sapiens) (P04637 whole entry, looked up, the tested form may be a part): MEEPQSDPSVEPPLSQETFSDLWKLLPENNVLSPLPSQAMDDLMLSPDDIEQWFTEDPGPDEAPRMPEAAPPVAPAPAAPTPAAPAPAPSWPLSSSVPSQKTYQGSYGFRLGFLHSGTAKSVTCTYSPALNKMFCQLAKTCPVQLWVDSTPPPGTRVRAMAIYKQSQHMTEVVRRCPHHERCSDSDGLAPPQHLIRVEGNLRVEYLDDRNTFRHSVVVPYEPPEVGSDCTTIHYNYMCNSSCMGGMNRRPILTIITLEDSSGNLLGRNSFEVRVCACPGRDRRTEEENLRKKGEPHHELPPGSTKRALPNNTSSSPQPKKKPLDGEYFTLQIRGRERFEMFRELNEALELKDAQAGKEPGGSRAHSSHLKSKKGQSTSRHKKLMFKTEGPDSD
Chain of Myc proto-oncogene protein (Homo sapiens) (P01106 whole entry, looked up): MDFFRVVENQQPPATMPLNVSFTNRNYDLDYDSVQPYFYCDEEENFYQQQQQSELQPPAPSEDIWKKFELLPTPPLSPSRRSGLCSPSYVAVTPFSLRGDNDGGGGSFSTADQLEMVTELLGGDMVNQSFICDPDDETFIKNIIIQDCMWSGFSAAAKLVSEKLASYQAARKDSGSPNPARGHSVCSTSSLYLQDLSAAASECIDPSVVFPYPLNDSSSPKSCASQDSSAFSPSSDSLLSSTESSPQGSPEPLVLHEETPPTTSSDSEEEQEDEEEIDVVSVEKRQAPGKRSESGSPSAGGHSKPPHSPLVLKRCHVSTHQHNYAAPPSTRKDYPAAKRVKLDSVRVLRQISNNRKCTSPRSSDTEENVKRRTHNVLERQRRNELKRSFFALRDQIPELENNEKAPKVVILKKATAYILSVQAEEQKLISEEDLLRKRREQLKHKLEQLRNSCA
Chain of Peroxisome proliferator-activated receptor gamma (Homo sapiens) (P37231 whole entry, looked up, the tested form may be a part): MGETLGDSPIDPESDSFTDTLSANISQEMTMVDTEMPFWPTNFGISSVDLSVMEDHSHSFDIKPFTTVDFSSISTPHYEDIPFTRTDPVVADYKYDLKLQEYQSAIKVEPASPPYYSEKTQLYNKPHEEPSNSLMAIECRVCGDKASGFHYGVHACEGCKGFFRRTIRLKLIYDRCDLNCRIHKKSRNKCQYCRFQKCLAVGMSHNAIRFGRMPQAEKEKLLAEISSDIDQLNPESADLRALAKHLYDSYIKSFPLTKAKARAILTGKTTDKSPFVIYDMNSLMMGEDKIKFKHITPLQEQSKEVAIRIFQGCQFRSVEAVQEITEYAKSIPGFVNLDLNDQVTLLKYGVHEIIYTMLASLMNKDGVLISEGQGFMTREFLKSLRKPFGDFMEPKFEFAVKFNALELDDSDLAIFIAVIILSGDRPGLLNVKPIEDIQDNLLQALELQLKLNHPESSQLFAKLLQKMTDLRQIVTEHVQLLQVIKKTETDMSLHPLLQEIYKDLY
Chain of human RAR-related Orphan Receptor gamma (RORg), RORC (gene 6097) (P51449 whole entry, looked up, the tested form may be a part): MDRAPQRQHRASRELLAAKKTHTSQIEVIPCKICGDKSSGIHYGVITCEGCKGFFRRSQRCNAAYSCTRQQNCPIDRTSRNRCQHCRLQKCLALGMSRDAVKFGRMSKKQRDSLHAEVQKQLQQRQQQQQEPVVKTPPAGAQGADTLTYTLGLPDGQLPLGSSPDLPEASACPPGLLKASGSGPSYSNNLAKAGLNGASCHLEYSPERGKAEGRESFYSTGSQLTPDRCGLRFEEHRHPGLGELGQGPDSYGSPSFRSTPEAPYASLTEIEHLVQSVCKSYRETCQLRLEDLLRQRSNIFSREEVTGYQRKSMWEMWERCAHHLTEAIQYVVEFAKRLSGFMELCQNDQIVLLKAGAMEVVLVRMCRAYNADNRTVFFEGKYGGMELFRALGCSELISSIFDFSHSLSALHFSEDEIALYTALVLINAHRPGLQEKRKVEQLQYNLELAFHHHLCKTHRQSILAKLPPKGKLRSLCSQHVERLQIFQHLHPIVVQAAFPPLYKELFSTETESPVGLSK
Chain of human Retinoic Acid Receptor gamma (RARg), RARG (gene 5916) (P13631 whole entry, looked up, the tested form may be a part): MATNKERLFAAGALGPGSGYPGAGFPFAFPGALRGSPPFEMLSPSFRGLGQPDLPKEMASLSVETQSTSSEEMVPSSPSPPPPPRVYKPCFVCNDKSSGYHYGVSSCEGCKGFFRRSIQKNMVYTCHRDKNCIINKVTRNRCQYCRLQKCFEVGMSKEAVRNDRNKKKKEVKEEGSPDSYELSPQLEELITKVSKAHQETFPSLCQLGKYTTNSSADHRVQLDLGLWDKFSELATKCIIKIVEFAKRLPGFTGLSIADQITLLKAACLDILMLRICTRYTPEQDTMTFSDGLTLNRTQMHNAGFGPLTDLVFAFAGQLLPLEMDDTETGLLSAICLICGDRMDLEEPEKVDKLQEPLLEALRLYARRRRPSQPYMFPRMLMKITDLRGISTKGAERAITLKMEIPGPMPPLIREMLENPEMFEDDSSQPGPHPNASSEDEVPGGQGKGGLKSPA

In the case of `COC(=O)Cc1ccccc1`, the compound was called inactive in [1], in test [2], in [3], in [4], in [5] and in test [6]. Moreover, the outcome in test [7], in [8], in [9], in test [10], in [11] and in test [12] was inactive. Also, the call in [13], in [14] and in test [15] was inactive.

As to `C=CCc1ccc(OC)cc1`, the compound was classed as inactive in test [1], in test [16], in [2], in [3], in test [9] and in [17]. The outcome in test [18] and in [15] was inactive.

On to `CC1(C)Cc2cccc(O)c2O1`, for which the compound was called inactive in [1], in [2], in test [3], in test [5], in [6] and in test [7]. The result in test [8], in [11], in [12], in [13], in test [19] and in test [15] was inactive.

For the compound `C=C(C)C#N`, the call in test [1], in test [2], in [3], in test [4], in test [20] and in test [14] was inactive. Further, the call in test [15] was inactive.

Turning to `CCCCOCCOC(C)=O`, the result in [1], in [2], in test [3], in test [4], in [10] and in test [17] was inactive. In addition, the compound was called inactive in [13] and in [15].

For `COP(=S)(OC)Oc1ccc(S(=O)(=O)N(C)C)cc1`, the result in test [1], in test [3], in [4], in test [5], in test [6] and in test [7] was inactive. For the same compound, the result in test [8], in [9], in [11], in [12], in [17] and in test [13] was inactive. The compound was classed as inactive in [15]. In [2], the AC50 was 35.2 µM (active).

With `O=S(=O)(c1ccc(Cl)cc1)c1ccc(Cl)cc1`, the outcome in test [1], in test [3], in [4], in test [5], in test [6] and in [7] was inactive. The result in [8], in test [10], in test [11], in [12] and in [15] was inactive. For the same compound, the AC50 in [2] is 10 µM (active); in test [13], 7 µM (active).

`O=C(O)CCC(F)(C(F)(F)F)C(F)(F)F`: the outcome in [5], in test [6], in [7], in [8], in test [11] and in test [12] was inactive.

For the compound `ClC1=C(Cl)[C@]2(Cl)[C@H]3[C@H]([C@H]4C=C[C@H]3C4)[C@@]1(Cl)C2(Cl)Cl`, the compound was called inactive in test [1], in test [2], in test [3], in [4] and in [11]. Also, the AC50 in test [5] is 2.35 µM (active); in test [6] it was 3.97 µM (active); in test [7], 3.97 µM (active); in test [8] it was 20 µM (active); in test [12], 20 µM (active); in test [17], 64 µM (active). Besides, in [13], the AC50 is 0.794 µM (active).

For `CCc1ccccc1N`, the call in [1], in [2], in test [3], in test [9], in [17] and in test [13] was inactive. Moreover, the outcome in test [14] and in test [18] was inactive.

The values are drawn from PubChem BioAssay (EPA / NIEHS).
